Experimental data published in PubChem BioAssay (EPA / NIEHS).
Results filed as inconclusive are left out. Activity calls are given as the source filed them. How the source made its calls, unless noted: active means hit-call score of the fitted dose curve at least 0.9, where 1 is the maximum; inactive means score below 0.9.

Assays:
[1] = molecular target: Nucleoli Translocation, AR (gene 367) (UniProt P10275); assay: UPITT_HCI_U2OS_AR_TIF2_Nucleoli_Antagonist: University of Pittsburgh U2OS Androgen Receptor-Transcriptional Intermediary Factor 2 (AR-TIF2) Antagonism High Content Imaging Assay for Nucleoli Translocation (AID 2283997; active means hit-call score of the fitted dose curve at least 0.9, where 1 is the maximum)
Chain of Nucleoli Translocation, AR (gene 367) (P10275 whole entry, looked up, the tested form may be a part): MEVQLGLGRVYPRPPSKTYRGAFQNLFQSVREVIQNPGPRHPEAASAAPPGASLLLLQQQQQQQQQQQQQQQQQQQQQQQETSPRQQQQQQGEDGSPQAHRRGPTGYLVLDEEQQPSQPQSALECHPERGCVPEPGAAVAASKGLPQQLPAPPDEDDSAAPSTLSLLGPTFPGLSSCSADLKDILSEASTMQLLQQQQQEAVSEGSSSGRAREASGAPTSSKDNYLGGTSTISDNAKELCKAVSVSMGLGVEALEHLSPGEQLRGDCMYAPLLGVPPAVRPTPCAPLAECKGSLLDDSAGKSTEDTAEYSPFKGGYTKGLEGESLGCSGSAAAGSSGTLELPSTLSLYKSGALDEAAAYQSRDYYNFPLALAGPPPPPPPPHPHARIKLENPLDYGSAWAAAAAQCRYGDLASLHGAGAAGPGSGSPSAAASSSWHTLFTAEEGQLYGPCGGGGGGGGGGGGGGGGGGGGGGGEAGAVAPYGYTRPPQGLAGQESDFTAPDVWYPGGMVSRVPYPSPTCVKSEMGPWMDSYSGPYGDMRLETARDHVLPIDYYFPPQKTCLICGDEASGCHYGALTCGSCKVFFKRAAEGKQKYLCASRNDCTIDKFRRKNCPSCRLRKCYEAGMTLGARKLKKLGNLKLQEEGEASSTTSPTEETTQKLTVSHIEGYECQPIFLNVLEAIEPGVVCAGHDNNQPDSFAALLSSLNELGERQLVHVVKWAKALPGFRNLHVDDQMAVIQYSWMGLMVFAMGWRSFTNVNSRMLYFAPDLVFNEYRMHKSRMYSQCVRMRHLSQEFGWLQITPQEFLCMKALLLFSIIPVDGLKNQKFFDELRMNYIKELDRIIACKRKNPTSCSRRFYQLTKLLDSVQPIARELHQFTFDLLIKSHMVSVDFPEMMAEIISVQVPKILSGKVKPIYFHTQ
Summary of the method: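 U2OS cells expressing RFP-tagged human AR and GFP-tagged TIF2 were imaged by high-content fluorescence microscopy for red AR signal in the nucleolar region. Compounds were screened at 20 uM final (0.2% DMSO), with activity fitted relative to DHT as baseline.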

[2] = molecular target: Nucleoli Translocation, AR (gene 367) (UniProt P10275); assay: UPITT_HCI_U2OS_AR_TIF2_Nucleoli_Agonist: University of Pittsburgh U2OS Androgen Receptor-Transcriptional Intermediary Factor 2 (AR-TIF2) Agonism High Content Imaging Assay for Nucleoli Translocation (AID 2283998; active means hit-call score of the fitted dose curve at least 0.9, where 1 is the maximum)
Summary of the method: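 High-content images quantify nucleolar accumulation of RFP-fused AR in cells also expressing GFP-TIF2; the endpoint is fitted as signal gain versus DMSO controls across final concentrations of 0.195 to 50 uM.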

[3] = molecular target: Ratio of Nucleoli Translocation and Cytoplasm, AR (gene 367) (UniProt P10275); assay: UPITT_HCI_U2OS_AR_TIF2_Nucleoli_Cytoplasm_Ratio_Agonist: University of Pittsburgh U2OS Androgen Receptor-Transcriptional Intermediary Factor 2 (AR-TIF2) Agonism High Content Imaging Assay for Ratio of Nucleoli Translocation and Cytoplasm (AID 2284000; active means hit-call score of the fitted dose curve at least 0.9, where 1 is the maximum;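 further: hits raise the red nucleolar to cytoplasm ratio above vehicle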)
Chain of Ratio of Nucleoli Translocation and Cytoplasm, AR (gene 367) (P10275 whole entry, looked up): as the sequence (P10275 whole entry, looked up, the tested form may be a part) above
Summary of the method: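 U2OS cells expressing RFP-tagged human AR and GFP-tagged TIF2 were imaged by high-content fluorescence microscopy. The endpoint is the ratio of nucleolar to cytoplasmic red fluorescence, fitted for gain of signal relative to DMSO. Concentration-response spanned 0.195 to 50 uM final (0.5% DMSO).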

[4] = CCTE_Harrill_HTTr_Viability_MCF7: CCTE's 6-hour Cell Viability Assessment for the High-Throughput Transcriptomics (HTTr) Platform, in MCF-7 cells cultured in DMEM + 10% fetal bovine serum, Harrill Lab (AID 2284010)
Summary of the method: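 Viability measured through PI dye exclusion by high-content imaging at 6 h post-dosing.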

[5] = CCTE_Harrill_HTTr_Apoptosis_MCF7: CCTE's 6-hour Apoptosis Assessment for the High-Throughput Transcriptomics (HTTr) Platform, in MCF-7 cells cultured in DMEM + 10% fetal bovine serum, Harrill Lab (AID 2284011)
Summary of the method: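 Apoptosis in MCF-7 cells grown in DMEM with 10% fetal bovine serum was scored after a six hour exposure by high content imaging of caspase-3/7 activation (CellEvent Caspase 3/7 Green), with DMSO serving as negative control and baseline.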

[6] = molecular target: Ratio of Nucleoli Translocation and Cytoplasm, AR (gene 367) (UniProt P10275); assay: UPITT_HCI_U2OS_AR_TIF2_Nucleoli_Cytoplasm_Ratio_Antagonist: University of Pittsburgh U2OS Androgen Receptor-Transcriptional Intermediary Factor 2 (AR-TIF2) Antagonism High Content Imaging Assay for Ratio of Nucleoli Translocation and Cytoplasm (AID 2283999; active means hit-call score of the fitted dose curve at least 0.9, where 1 is the maximum;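 further: antagonists lower the DHT-driven ratio of nucleolar to cytoplasmic red signal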)
Summary of the method: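 High-content imaging quantifies the red nucleolar:cytoplasmic fluorescence ratio in U2OS cells with AR-RFP and TIF2-GFP. Final concentrations are 20 uM (screen) or 0.195–50 uM (dose response), analysed against DHT as baseline.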

[7] = CCTE_Simmons_MITO_max_resp_rate: CCTE's HepG2 Seahorse XF Respirometric Screening Assay at Maximal Respiratory State [uncoupled], Simmons Lab (AID 2284002); conditions: actives raise or lower the signal
Summary of the method: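 Uncoupled (FCCP) respiration of HepG2 cells served as the endpoint, with measurements at 6-minute intervals across a 72-minute run and compounds dosed at 7 concentrations up to 100 uM final.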

[8] = CCTE_Simmons_MITO_viability: CellTiter-Glo Viability Assessment for CCTE's HepG2 Seahorse XF Respirometric Screening Assay [post-hoc], Simmons Lab (AID 2284007; active means hit-call score of the fitted dose curve at least 0.9, where 1 is the maximum;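 on AC50: cells exposed to chemical for 90 min before the ATP read; actives lower ATP signal relative to DMSO baseline meaning reduced viability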)
Summary of the method: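 HepG2 cells; test chemical 7 conc. (125 nM–100 uM final) × 90 min; then luminescent ATP detection. DMSO vehicle. Positive control dichlone, 8 conc. from 10 nM to 100 uM final. Loss-of-signal endpoint.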

[9] = CCTE_Shafer_MEA_acute_spike_number: CCTE's Neural Acute Assay for Total Number of Spikes, Shafer Lab (AID 2284008);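 on AC50: curve fitted for decrease in spike count so AC50 reflects inhibitors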
Summary of the method: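 Using an adaptive detector set to 8x rms noise, spikes were counted in 40-min windows before and after compound addition (0.03-40 uM) to rat cortical networks at 37 C; the well-level change from baseline was analysed relative to DMSO.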

[10] = CCTE_Shafer_MEA_acute_firing_rate_mean: CCTE's Neural Acute Assay for Mean Firing Rate, Shafer Lab (AID 2284009);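 further: analyzed for loss of signal so actives lower firing rate relative to DMSO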
Summary of the method: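 Read-out: well-mean spike rate (spikes/recording length/electrodes), % change from 40 min pre-dose baseline to 40 min with compound. Rat cortical cultures, DIV 13 or 15, 37 C; 0.03-40 uM; DMSO as negative control.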

[11] = CCTE_Harrill_HTTr_CellCount_MCF7: CCTE's Cell Proliferation Assessment for the High-Throughput Transcriptomics (HTTr) Platform, Harrill Lab (AID 2284012; active means hit-call score of the fitted dose curve at least 0.9, where 1 is the maximum;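 further: count of Hoechst-stained nuclei per well by high-content imaging in MCF-7 cells; cells exposed to compound for six hours; intended direction is loss of nuclei count meaning fewer cells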)
Summary of the method: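 Nuclei counting (Hoechst, high content imaging) in MCF-7 after a 6 h treatment at eight concentrations. Activity fitted bidirectionally, DMSO as negative control.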

[12] = CCTE_Shafer_MEA_acute_burst_number: CCTE's Neural Acute Assay for Single-Electrode Bursts, Shafer Lab (AID 2284013)
Summary of the method: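 Rat cortical cultures, DIV 13/15; 40 min baseline, then 40 min with compound 0.03-40 uM, 37 C. Spikes: 300-5000 Hz band-pass, threshold 8x rms noise. Readout = % change in single-electrode bursts vs baseline, loss-of-signal fit.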

[13] = CCTE_Shafer_MEA_acute_burst_duration_mean: CCTE's Neural Acute Assay for Mean Burst Duration, Shafer Lab (AID 2284014);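 further: hits are decreases in mean burst duration relative to DMSO controls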
Summary of the method: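 Primary rat cortical neurons on 16-electrode MEA wells, treated on DIV 13 or 15 with compound (0.03-40 uM; ≥3 wells each). 40-min baseline and 40-min exposure recordings at 37 C; percent change in mean burst duration per well versus DMSO.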

[14] = CCTE_Shafer_MEA_acute_interburst_interval_mean: CCTE's Neural Acute Assay for Mean Interburst Interval, Shafer Lab (AID 2284016);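 further: percent change of mean interburst interval versus each well's own pre-dose baseline; curves fitted for decrease in interburst interval relative to DMSO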
Summary of the method: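 Primary rat cortical neurons on 16-electrode MEA wells were recorded 40 min at baseline on DIV 13 or 15, then 40 min after compound (0.03-40 uM), at 37 C. Value is percent change in mean interburst interval per well, DMSO as negative control.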

[15] = CCTE_Shafer_MEA_acute_burst_percentage_mean: CCTE's Neural Acute Assay for Percentage of Spikes in a Burst, Shafer Lab (AID 2284017)
Summary of the method: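 Primary rat cortical neurons on 16-electrode MEA wells; 40 min baseline recorded at DIV 13 or 15, then 40 min after compound (0.03-40 uM) at 37 C. Well-mean fraction of spikes in single-electrode bursts; percent change from baseline, DMSO as negative control.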

[16] = CCTE_Shafer_MEA_acute_burst_percentage_std: CCTE's Neural Acute Assay for Standard Deviation of Burst Percentage, Shafer Lab (AID 2284018);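 further: fitted in the negative direction so actives lower burst percentage SD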
Summary of the method: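 Primary rat cortical neurons on 16-electrode MEA wells were recorded 40 min at baseline (DIV 13 or 15), then 40 min after compound (0.03-40 uM), at 37 C. Well value is SD across electrodes of spikes-in-bursts/total spikes; endpoint is percent change, DMSO-referenced.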

[17] = CCTE_Shafer_MEA_acute_per_network_burst_spike_number_mean: CCTE's Neural Acute Assay for Average Number of Spikes in a Network Burst, Shafer Lab (AID 2284019);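 on AC50: curve fitted for loss of signal so actives reduce spikes per network burst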
Summary of the method: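 Primary rat cortical neurons on 16-electrode MEA wells, DIV 13 or 15, 37 C; 40-min baseline then 40-min recording with compound (0.03-40 uM). Spikes per network burst (total spikes/number of bursts) expressed as percent change from baseline, DMSO reference.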

[18] = CCTE_Shafer_MEA_acute_per_network_burst_spike_number_std: CCTE's Neural Acute Assay for Standard Deviation of Number of Spikes in a Network Burst, Shafer Lab (AID 2284020);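 further: fitted for decrease in spike-number SD versus DMSO so actives lower it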
Summary of the method: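 Primary rat cortical neurons on 48-well MEAs (16 electrodes/well) recorded at DIV 13 or 15: 40-min baseline, then 40 min with compound (0.03-40 uM), 37 C. Value is percent change in SD of spikes per network burst, relative to DMSO.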

[19] = CCTE_Shafer_MEA_acute_per_network_burst_electrodes_number_mean: CCTE's Neural Acute Assay for Mean Number of Electrodes in a Network Burst, Shafer Lab (AID 2284021);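 further: curves fitted for decreases only so hits reduce electrodes per burst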
Summary of the method: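 Percent change from baseline in average electrode count per network burst, rat cortical cultures on 48-well MEAs; 40-min recordings each side of exposure, DIV 13 or 15; threshold 8x rms noise; DMSO as negative control.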

Measured: AC50

CCOC(=O)COc1cc(-c2nn(C)c(OC(F)F)c2Cl)c(F)cc1Cl
inactive: [1] | [2] | [3] | [4] | [5]

C=C(C)[C@H]1Cc2c(ccc3c2O[C@@H]2COc4cc(OC)c(OC)cc4[C@@H]2C3=O)O1
inactive: [2] | [6] | [3] | [4] | [5] | [11] | [12] | [13] | [14] | [15] | [17] | [18] | [19]
active: [1] 50 µM | [7] 0.0663 µM | [8] 13.3 µM | [9] 2.81 µM | [10] 2.85 µM | [16] 30.3 µM

CCCOc1nn(C(=O)NS(=O)(=O)c2ccccc2C(=O)OC)c(=O)n1C
inactive: [1] | [2] | [6] | [3] | [4] | [5] | [11]

CCCCOC(=O)[C@@H](C)Oc1ccc(Oc2ccc(C#N)cc2F)cc1
inactive: [7] | [8] | [4] | [5]

CSc1nnc(C(C)(C)C)c(=O)n1N
inactive: [4] | [5]

COP(=O)(OC)C(O)C(Cl)(Cl)Cl (stereo not drawn)
inactive: [9] | [10] | [4] | [5] | [11] | [12] | [13] | [14] | [15] | [16] | [18] | [19]
active: [17] 15 µM

CCOP(=S)(OCC)SCCSCC
active: [19] 2.98 µM
inactive: [7] | [9] | [10] | [4] | [5] | [12] | [13] | [14] | [15] | [16] | [17] | [18]

CCCSP(=O)(OCC)Oc1ccc(Br)cc1Cl (stereo not drawn)
inactive: [4] | [5] | [11]

CC(C1CC1)C(O)(Cn1cncn1)c1ccc(Cl)cc1 (stereo not drawn)
inactive: [8] | [4] | [5] | [11]
active: [7] 50 µM

Cc1cc(C2CC2)nc(Nc2ccccc2)n1
inactive: [4] | [5] | [11]

CCC(=NOC/C=C/Cl)C1=C(O)CC(C2CCOCC2)CC1=O (stereo not drawn)
inactive: [4] | [5]

CN1COCN(Cc2cnc(Cl)s2)C1=N[N+](=O)[O-]
inactive: [9] | [10] | [4] | [5] | [12] | [13] | [14] | [15] | [16] | [17] | [18] | [19]
